How the values were obtained:
Assay in all cases: log2 ratio of Biotin-Ahx-Ub-VS probe labelling (fragment/DMSO); higher = less target engagement (more negative = stronger competition), active = hit call of the paper (q ≤ 0.05, log2 ratio ≤ -1)
Details in all cases: compound concentration: 200 uM; treatment time: 3 h
USP34 = USP34 (UniProt Q70CQ2)
Outline: (§1)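 Labelling with Biotin-Ahx-Ub-VS (0.5 µM final, 1 h) followed a 3 h triplicate treatment of HEK293T lysate (495 µg per sample, Tris/CHAPS/IGEPAL buffer with protease inhibitors) with fragment at 200 µM or vehicle. Labelled DUBs were NeutrAvidin-enriched, digested with LysC and trypsin, and run by diaPASEF LC-MS/MS. The values, average log2 fragment/vehicle ratios by unpaired t-test, come from global-median-normalised Spectronaut label-free quantities. Proteins with ≥2 unique peptides were used.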

USP36 = biological target: T1, USP36 (UniProt Q9P275)
T1 sequence (whole entry): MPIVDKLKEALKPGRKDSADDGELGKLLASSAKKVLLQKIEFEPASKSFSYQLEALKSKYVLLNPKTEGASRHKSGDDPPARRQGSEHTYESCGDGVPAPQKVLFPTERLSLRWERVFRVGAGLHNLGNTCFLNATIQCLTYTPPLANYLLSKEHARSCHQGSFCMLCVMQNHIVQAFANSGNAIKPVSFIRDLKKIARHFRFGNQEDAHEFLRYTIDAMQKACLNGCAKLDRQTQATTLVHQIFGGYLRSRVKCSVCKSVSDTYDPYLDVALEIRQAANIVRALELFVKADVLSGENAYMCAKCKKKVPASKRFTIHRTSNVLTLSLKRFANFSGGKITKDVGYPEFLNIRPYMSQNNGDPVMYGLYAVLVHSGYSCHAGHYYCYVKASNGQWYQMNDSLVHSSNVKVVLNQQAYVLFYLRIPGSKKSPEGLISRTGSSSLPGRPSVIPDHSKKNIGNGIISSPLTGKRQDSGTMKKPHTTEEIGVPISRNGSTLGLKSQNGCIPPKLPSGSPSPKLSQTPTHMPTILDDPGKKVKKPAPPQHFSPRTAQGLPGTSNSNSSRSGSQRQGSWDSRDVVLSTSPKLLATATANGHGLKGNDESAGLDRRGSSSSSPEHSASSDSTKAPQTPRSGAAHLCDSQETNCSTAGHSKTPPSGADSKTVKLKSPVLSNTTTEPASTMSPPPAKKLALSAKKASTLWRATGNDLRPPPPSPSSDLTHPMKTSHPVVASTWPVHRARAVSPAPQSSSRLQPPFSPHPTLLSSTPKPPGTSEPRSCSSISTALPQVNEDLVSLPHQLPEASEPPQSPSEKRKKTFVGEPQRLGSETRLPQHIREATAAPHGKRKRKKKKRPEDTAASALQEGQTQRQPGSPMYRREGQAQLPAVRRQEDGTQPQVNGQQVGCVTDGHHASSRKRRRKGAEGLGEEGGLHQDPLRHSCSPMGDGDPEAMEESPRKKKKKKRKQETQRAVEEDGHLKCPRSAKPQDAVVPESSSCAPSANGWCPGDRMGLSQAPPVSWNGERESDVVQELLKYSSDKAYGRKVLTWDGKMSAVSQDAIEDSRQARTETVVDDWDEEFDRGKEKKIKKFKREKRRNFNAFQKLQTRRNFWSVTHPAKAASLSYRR
Outline: as §1

USP38 = biological target: T2, USP38 (UniProt Q8NB14)
T2 sequence (whole entry): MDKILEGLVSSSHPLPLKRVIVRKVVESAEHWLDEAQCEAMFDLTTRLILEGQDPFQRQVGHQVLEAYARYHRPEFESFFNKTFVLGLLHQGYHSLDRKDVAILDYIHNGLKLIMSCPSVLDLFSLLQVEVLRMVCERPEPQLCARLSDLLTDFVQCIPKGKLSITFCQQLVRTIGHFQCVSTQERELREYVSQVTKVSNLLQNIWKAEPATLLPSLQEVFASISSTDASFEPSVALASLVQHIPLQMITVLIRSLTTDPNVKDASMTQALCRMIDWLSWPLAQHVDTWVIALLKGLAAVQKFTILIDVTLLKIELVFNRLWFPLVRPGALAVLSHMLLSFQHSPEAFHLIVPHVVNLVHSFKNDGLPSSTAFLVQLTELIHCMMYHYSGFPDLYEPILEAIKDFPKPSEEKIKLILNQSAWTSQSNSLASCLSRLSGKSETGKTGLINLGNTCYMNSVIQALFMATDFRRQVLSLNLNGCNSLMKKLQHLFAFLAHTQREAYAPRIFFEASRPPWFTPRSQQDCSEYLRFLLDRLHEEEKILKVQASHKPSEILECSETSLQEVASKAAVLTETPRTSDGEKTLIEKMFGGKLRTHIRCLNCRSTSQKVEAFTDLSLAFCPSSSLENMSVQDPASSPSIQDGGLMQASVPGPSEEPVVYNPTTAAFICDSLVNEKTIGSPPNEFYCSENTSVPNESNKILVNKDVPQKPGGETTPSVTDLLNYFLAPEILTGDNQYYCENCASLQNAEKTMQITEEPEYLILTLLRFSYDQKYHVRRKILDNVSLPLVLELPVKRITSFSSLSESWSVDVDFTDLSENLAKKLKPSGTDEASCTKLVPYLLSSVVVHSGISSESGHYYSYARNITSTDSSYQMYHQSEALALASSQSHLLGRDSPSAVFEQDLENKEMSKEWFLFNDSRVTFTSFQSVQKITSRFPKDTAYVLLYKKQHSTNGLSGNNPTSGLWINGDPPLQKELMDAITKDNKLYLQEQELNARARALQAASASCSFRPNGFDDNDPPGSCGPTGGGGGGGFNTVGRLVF
Outline: as §1

USP39 = biological target: T3, USP39 (UniProt Q53GS9)
T3 sequence (whole entry): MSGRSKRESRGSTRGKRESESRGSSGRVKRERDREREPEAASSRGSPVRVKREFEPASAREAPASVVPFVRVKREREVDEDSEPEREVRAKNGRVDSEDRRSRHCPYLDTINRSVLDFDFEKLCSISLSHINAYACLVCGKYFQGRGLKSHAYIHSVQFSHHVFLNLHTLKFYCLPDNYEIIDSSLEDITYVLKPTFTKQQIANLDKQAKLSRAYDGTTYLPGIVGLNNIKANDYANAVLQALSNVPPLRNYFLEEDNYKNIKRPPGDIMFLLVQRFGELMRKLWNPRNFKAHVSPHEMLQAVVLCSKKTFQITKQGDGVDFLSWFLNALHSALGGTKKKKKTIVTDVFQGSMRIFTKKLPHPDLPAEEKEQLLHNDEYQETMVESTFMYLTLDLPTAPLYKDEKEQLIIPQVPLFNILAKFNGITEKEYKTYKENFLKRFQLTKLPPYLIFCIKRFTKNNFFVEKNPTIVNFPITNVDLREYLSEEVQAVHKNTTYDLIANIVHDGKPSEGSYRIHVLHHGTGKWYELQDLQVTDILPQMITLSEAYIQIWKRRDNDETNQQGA
Outline: as §1

USP4 = biological target: T4, USP4 (UniProt Q13107)
T4 sequence (whole entry): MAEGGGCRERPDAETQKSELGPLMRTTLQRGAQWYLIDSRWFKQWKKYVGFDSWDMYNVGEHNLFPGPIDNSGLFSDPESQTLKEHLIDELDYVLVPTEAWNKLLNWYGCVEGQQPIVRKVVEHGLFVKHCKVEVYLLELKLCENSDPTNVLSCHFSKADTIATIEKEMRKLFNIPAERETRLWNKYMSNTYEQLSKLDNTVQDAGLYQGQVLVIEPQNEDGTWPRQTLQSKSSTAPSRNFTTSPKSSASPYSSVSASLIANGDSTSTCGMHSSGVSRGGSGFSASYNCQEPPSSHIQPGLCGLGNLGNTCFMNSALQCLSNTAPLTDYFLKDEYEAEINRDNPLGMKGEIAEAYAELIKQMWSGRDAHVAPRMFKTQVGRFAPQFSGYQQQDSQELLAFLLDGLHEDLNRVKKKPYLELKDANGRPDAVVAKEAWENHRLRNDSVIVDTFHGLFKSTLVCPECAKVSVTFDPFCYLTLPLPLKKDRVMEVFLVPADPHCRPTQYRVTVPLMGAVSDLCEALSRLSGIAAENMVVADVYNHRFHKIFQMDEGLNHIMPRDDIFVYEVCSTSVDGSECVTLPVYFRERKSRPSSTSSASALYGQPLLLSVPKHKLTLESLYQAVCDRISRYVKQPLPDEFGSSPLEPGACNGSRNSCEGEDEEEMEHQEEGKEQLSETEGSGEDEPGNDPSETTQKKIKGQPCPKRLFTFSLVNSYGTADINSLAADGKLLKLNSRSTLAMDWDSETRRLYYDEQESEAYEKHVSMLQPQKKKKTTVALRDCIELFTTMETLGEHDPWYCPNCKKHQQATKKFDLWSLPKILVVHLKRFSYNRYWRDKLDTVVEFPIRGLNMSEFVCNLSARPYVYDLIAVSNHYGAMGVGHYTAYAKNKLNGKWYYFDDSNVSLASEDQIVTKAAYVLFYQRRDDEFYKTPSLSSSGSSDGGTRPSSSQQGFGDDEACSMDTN
Outline: as §1

Measured: log2 ratio of Biotin-Ahx-Ub-VS probe labelling

Sequence of USP34 (Q70CQ2 whole entry, the tested form may be a part): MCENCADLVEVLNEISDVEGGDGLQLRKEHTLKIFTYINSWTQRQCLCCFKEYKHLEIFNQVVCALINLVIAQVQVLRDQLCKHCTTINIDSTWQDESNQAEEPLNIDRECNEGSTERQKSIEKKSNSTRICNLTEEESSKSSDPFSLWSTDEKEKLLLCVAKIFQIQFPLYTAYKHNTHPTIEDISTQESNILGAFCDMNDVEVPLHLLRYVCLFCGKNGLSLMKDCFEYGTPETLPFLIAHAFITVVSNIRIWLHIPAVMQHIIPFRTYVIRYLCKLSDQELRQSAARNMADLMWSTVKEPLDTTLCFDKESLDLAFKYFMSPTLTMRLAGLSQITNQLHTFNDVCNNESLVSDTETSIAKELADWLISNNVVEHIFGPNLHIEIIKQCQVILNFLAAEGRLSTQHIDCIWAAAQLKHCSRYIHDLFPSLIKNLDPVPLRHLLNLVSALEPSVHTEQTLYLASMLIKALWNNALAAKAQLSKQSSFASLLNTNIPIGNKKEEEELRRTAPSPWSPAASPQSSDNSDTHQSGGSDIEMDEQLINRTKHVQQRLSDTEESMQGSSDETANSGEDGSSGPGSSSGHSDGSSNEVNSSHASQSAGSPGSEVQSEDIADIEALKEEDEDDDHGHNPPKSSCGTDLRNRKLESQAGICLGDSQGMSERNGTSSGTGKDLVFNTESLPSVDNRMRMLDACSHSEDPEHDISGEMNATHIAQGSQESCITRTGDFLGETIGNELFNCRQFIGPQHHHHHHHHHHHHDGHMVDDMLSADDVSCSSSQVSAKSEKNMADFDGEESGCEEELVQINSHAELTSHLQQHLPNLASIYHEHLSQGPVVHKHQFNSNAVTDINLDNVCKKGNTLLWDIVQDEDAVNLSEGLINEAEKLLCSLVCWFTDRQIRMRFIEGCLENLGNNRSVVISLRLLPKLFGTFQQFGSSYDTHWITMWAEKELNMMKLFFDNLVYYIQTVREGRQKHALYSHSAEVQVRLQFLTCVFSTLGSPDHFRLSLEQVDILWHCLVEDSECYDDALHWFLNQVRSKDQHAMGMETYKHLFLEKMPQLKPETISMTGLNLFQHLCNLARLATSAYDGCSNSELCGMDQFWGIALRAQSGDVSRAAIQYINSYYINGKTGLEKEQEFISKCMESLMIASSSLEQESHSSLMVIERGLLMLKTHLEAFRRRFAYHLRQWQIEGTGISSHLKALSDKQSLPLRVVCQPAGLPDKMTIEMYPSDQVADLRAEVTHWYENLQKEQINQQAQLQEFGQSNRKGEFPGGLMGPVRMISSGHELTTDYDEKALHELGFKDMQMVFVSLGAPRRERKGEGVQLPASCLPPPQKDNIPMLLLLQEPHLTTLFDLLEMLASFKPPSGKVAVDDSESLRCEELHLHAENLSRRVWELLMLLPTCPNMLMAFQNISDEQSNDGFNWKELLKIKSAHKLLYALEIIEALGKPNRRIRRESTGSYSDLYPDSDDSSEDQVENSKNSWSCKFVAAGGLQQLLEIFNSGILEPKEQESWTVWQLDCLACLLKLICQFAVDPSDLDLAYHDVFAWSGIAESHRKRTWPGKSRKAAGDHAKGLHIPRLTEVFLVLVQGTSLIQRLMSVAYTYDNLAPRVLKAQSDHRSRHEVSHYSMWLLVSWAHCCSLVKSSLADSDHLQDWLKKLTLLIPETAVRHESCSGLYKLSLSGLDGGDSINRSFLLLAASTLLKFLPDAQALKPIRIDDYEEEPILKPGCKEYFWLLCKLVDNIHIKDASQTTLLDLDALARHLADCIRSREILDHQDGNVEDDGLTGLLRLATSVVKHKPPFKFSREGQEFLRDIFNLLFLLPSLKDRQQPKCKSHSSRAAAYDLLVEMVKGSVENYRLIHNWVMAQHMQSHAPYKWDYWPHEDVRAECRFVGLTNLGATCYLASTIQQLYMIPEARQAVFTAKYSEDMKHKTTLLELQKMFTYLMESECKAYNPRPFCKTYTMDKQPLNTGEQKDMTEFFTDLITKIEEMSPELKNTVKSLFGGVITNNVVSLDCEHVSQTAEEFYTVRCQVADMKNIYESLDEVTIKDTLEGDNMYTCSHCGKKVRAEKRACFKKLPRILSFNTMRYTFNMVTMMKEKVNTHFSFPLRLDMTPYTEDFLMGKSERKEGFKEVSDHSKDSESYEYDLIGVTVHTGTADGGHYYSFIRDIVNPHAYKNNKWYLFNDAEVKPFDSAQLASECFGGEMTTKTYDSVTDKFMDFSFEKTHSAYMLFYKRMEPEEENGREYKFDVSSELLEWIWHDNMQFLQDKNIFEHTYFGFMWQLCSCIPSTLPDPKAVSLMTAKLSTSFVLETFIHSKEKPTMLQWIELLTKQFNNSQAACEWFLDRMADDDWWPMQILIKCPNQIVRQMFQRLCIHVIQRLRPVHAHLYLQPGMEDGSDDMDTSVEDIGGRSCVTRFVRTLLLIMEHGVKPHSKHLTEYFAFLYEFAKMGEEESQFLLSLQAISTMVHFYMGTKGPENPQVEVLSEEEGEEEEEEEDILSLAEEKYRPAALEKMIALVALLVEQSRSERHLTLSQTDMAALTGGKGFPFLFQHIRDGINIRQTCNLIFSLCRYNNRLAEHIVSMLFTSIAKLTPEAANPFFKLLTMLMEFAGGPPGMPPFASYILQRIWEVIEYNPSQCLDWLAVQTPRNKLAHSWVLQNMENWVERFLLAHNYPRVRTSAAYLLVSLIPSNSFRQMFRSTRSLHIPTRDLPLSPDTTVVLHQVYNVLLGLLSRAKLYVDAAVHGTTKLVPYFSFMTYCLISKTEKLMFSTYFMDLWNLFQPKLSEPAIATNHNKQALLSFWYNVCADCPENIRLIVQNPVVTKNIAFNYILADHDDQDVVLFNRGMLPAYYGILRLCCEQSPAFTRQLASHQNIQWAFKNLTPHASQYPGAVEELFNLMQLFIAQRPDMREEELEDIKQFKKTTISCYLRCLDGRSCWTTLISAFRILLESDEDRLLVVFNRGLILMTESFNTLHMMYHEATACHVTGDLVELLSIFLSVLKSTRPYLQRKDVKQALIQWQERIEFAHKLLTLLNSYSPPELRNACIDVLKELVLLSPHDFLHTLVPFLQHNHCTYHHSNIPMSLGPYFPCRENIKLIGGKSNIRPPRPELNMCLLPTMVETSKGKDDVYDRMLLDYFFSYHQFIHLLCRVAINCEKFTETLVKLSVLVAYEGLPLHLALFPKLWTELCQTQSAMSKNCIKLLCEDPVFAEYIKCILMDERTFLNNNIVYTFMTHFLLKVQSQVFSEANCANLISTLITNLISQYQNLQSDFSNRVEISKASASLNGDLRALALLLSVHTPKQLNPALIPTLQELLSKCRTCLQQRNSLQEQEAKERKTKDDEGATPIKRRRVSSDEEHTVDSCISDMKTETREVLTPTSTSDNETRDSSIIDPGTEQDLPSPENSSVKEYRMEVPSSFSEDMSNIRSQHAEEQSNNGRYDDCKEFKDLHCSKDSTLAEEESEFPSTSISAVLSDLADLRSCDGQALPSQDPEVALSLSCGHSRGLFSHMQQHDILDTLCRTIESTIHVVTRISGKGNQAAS

CC(NC(=O)CCl)c1csc(-c2ccccc2)n1.Cl (stereo not given)
inactive: USP34 -0.477 | USP36 -0.276 | USP38 -0.266 | USP39 0.0283 | USP4 -0.166

— the supplement of paper PMC11732987, “Enantioselective OTUD7B fragment discovery through chemoproteomics screening and high-throughput optimisation” (Communications Chemistry, 2025)
